In PubChem BioAssay (NCI) one finds growth data, which are given here for 39 compounds.

This is part of a sample that, as a whole, favours compounds with a hit. Of some 83,000 tested, about 20% had one in any assay.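 96-well plates, one dose, 48 hours. Percent growth reported; active if below 10.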 A number with no mark means an inactive call. Active and inactive are the calls of the source.

The test system of the first experiment is RXF 393 renal. The experiment can be described thus: NCI-60 one-dose screen, 48 h (100 = growth as untreated, 0 = no growth, -100 = all killed). The settings on record: 10 µM unless noted.
For `C[C@@H]1CC[C@@H]2[C@@H]1[C@H](OC(=O)c1ccc3ccccc3c1)[C@]1(C3CCCCC3)C[C@@H](OC(=O)CO)[C@@]2(C)O1`, the growth is 8.34% (active).

As for `CN(C)c1ccc(C#Cc2c(F)cccc2Cl)cc1`, the growth was 112%.

Consider `CCCN1CCN(c2ccc3nc(-c4ccc5nc(-c6cc(OC)c(OC)c(OC)c6)[nH]c5c4)[nH]c3c2)CC1`, for which the growth is 15.6%.

In the case of `O=C(NCCOCCOCCOCCNC(=O)c1cc2c(o1)C(=O)c1ccccc1C2=O)NC12CC3CC(CC(C3)C1)C2`, the growth is -52.9% (active).

`COc1cc2c(cc1OC)-c1ccc3cc4c(cc3c1N(CCN(C)C)C2)OCO4`: the growth is -32.7% (active).

In the case of `O=C(NC(=S)Nc1ccc(-c2nc3ccccc3[nH]2)cc1)c1ccc2ccccc2c1`, the growth is -66.3% (active).

Take `CC[C@@H](C[C@H](CCO)c1ccccc1)c1cc2ccccc2o1`: the growth was 96.9%.

For `NC(N)=N/N=C/c1ccc(Br)cc1`, the growth was 70.8%.

For `CN(C)CCOC(=O)Nc1ccc(Cl)cc1`, the growth was 118%.

On to `O=C(/C=C/C12c3ccccc3C(c3ccccc31)C1C(=O)N(c3ccc(Cl)cc3)C(=O)C12)c1ccccn1` (centres undefined), for which the growth is -88.6% (active).

`OC(c1cccc(OCc2ccccc2)c1)c1nnc(-c2ccccc2)o1` (centres undefined): the growth is 95.5%.

Turning to `O=C1N(c2ccccc2)C(=S)N[C@]12[C@H](c1ccccc1)C1CCCN1[C@]21C(=O)NC2C=CC(Cl)=C[C@H]21` (some centres undefined), the growth was 100%.

For `COC(=O)/C(=C\c1ccc(OC)cc1)C(=O)N1c2ccccc2Sc2ccccc21`, the growth was 47.7%.

On to `Cc1ccc(S(=O)(=O)Nc2sccc2-c2nc(-c3ccccc3)no2)cc1`, for which the growth was 96.1%.

Consider `CCNCCNc1cc(-c2ccc(C(F)(F)F)cc2)c(C#N)c2nc3cc(Cl)c(Cl)cc3n12`, for which the growth was -96.3% (active).

Take `COc1ccc(/C=C(\C#N)n2nnc3ccccc32)cc1`: the growth was -39.3% (active).

`CC(C)n1nc(C#Cc2cccc3cc(-c4cccc(C(F)(F)F)c4)ncc23)c2c(N)ncnc21`: the growth was 81.7%.

Take `COC(=O)CNC(=O)C(=O)c1c(O)c(O)c(C(C)C)c2cc(C)c(-c3c(C)cc4c(C(C)C)c(O)c(O)c(C(=O)C(=O)NCC(=O)OC)c4c3O)c(O)c12`: the growth was 53.8%.

Regarding `NC(=O)c1c(NC(=O)c2ccc(C(F)(F)F)cc2Cl)sc2c1CCC(=O)C2`, the growth was -39% (active).

As for `C[C@@H](C[C@H](CCOCc1cccnc1)c1ccccc1)c1cc2ccccc2o1`, the growth is 92.8%.

Consider `CCn1c(Sc2nnc(Nc3ccccc3)s2)nc2c1c(=O)n(C)c(=O)n2C`, for which the growth is 91.4%.

In the case of `Cc1cc(Cl)nc(N(CCCNc2ccnc3cc(Cl)ccc23)Cc2ccccn2)n1`, the growth is 41.8%.

As for `OC(CBr)c1ccnc2ccccc12` (centres undefined), the growth is 107%.

Consider `COc1cc(C2C=C(c3cccc(NC(C)=O)c3)Nc3ncnn32)cc(OC)c1OC` (centres undefined), for which the growth is -28.3% (active).

`CCCCOC(=O)c1ccc(NC(=O)C(C)N2CCOCC2)cc1` (centres undefined): the growth was 102%.

A further experiment has as its system SF-268 CNS. The description is as above. Conditions: 10 µM unless noted.
For `COc1ccc(/C(C)=N/NS(=O)(=O)c2ccc(C)cc2)cc1OC`, the growth was 106%.

Regarding `C[C@@H]1C(=O)N(C[C@@H](Cc2ccccc2)NC(=O)OCc2ccccc2)[C@]1(Cc1ccccc1)C(=O)OCc1ccccc1`, the growth is 56.7%.

On to `NC(=Nc1ccc(N)cc1)C(N)=Nc1ccc(N)cc1`, for which the growth is 104%.

Turning to `N#Cc1c(NC(=O)c2ccccc2I)sc2c1CCCC2`, the growth is 58.1%.

With `Cc1ccc(Nc2ccc(Nc3ccc(C)cc3S(=O)(=O)O)c3c2C(=O)c2ccccc2C3=O)c(S(=O)(=O)O)c1`, the growth is 103%.

For the compound `C=C1C(=O)O[C@H]2[C@H]1CC/C(Cn1cc(CNCCc3c[nH]c4ccc(Cl)cc34)nn1)=C\CC[C@@]1(C)O[C@@H]21`, the growth was 77.9%.

In the case of `Cn1cc(Nc2nccc(-c3ccc(N4CCCC4)c(C#N)c3)n2)cn1`, the growth is 45.9%.

Consider `CSc1ncc(C)c(Nc2ccc(Cl)cc2)n1`, for which the growth is 99.9%.

As to `COc1cc(/C=C2\C=C(c3ccccc3)N(CCc3ccccc3)C2=O)cc(OC)c1OC`, the growth was 44.7%.

Take `O=c1cc(-c2ccc(OCc3ccccc3)cc2)oc2c(I)c(OCc3ccccc3)cc(OCc3ccccc3)c12`: the growth was 99%.

On to `CC(=O)Nc1nccs1`, for which the growth was 99.9%.

Take `N[C@H]1CCC[C@@H]1NCCCCN1C(=O)c2cccc3cccc(c23)C1=O`: the growth is 48.1%.

As to `N=C(N)c1ccc(-c2ccc(-c3ccc(Cl)cc3Cl)o2)nc1`, the growth was 80.1%.

With `O=C1N/C(=N/O)S/C1=C/c1cn(-c2ccccc2)nc1-c1ccccc1`, the growth was 97.7%.

Turning to `C[C@@H]1CC[C@@H]2[C@@H]1[C@H](OC(=O)c1ccc3ccccc3c1)[C@]1(C3CCCCC3)C[C@@H](OC(=O)CO)[C@@]2(C)O1`, the growth is 31.4%.

With `CN(C)c1ccc(C#Cc2c(F)cccc2Cl)cc1`, the growth is 87.7%.

Take `CCCN1CCN(c2ccc3nc(-c4ccc5nc(-c6cc(OC)c(OC)c(OC)c6)[nH]c5c4)[nH]c3c2)CC1`: the growth is 75.6%.

`O=C(NCCOCCOCCOCCNC(=O)c1cc2c(o1)C(=O)c1ccccc1C2=O)NC12CC3CC(CC(C3)C1)C2`: the growth was -5.16% (active).

For the compound `COc1cc2c(cc1OC)-c1ccc3cc4c(cc3c1N(CCN(C)C)C2)OCO4`, the growth was 23.6%.

For `O=C(NC(=S)Nc1ccc(-c2nc3ccccc3[nH]2)cc1)c1ccc2ccccc2c1`, the growth is 51%.

As to `CC[C@@H](C[C@H](CCO)c1ccccc1)c1cc2ccccc2o1`, the growth is 91.2%.

Consider `NC(N)=N/N=C/c1ccc(Br)cc1`, for which the growth is 62%.

Turning to `CN(C)CCOC(=O)Nc1ccc(Cl)cc1`, the growth is 105%.

As to `O=C(/C=C/C12c3ccccc3C(c3ccccc31)C1C(=O)N(c3ccc(Cl)cc3)C(=O)C12)c1ccccn1` (centres undefined), the growth is 8.62% (active).

Take `OC(c1cccc(OCc2ccccc2)c1)c1nnc(-c2ccccc2)o1` (centres undefined): the growth is 95.3%.

`O=C1N(c2ccccc2)C(=S)N[C@]12[C@H](c1ccccc1)C1CCCN1[C@]21C(=O)NC2C=CC(Cl)=C[C@H]21` (some centres undefined): the growth is 101%.

`COC(=O)/C(=C\c1ccc(OC)cc1)C(=O)N1c2ccccc2Sc2ccccc21`: the growth was 54.6%.

Turning to `Cc1ccc(S(=O)(=O)Nc2sccc2-c2nc(-c3ccccc3)no2)cc1`, the growth was 92.4%.

For the compound `CCNCCNc1cc(-c2ccc(C(F)(F)F)cc2)c(C#N)c2nc3cc(Cl)c(Cl)cc3n12`, the growth was -76.3% (active).

As to `COc1ccc(/C=C(\C#N)n2nnc3ccccc32)cc1`, the growth was 21.3%.

Take `CC(C)n1nc(C#Cc2cccc3cc(-c4cccc(C(F)(F)F)c4)ncc23)c2c(N)ncnc21`: the growth is 76%.

As to `COC(=O)CNC(=O)C(=O)c1c(O)c(O)c(C(C)C)c2cc(C)c(-c3c(C)cc4c(C(C)C)c(O)c(O)c(C(=O)C(=O)NCC(=O)OC)c4c3O)c(O)c12`, the growth is 26.8%.

Turning to `NC(=O)c1c(NC(=O)c2ccc(C(F)(F)F)cc2Cl)sc2c1CCC(=O)C2`, the growth was -2.06% (active).

As to `C[C@@H](C[C@H](CCOCc1cccnc1)c1ccccc1)c1cc2ccccc2o1`, the growth is 89.3%.

For `CCn1c(Sc2nnc(Nc3ccccc3)s2)nc2c1c(=O)n(C)c(=O)n2C`, the growth was 103%.

On to `Cc1cc(Cl)nc(N(CCCNc2ccnc3cc(Cl)ccc23)Cc2ccccn2)n1`, for which the growth was 74.6%.

In the case of `OC(CBr)c1ccnc2ccccc12` (centres undefined), the growth was 100%.

Consider `COc1cc(C2C=C(c3cccc(NC(C)=O)c3)Nc3ncnn32)cc(OC)c1OC` (centres undefined), for which the growth was 36.9%.

On to `CCCCOC(=O)c1ccc(NC(=O)C(C)N2CCOCC2)cc1` (centres undefined), for which the growth was 103%.
